PubChem BioAssay AID1492 (National Center for Advancing Translational Sciences (NCATS), 2009)
Results filed as inconclusive are left out. Unmarked numbers belong to inactive results. Active and inactive are the calls of the source. The call rests on the fitted dose curve; in most records, active means well fitted inhibition curve with a large enough effect; inconclusive means small, poorly fitted or top-dose-only effect; inactive means flat fitted curve, though single readings scatter.

What follows are compounds tested against Muscarinic acetylcholine receptor M1 (Rattus norvegicus) (UniProt P08482) (assay: Counterscreen Concentration-Response Assay for Antagonists of the Neuropeptide S Receptor: Muscarinic Receptor Calcium Signal Transduction.). Details: CHO-M1 cells, carbachol-induced calcium fluorescence, FDSS; series mostly up to 20.2 µM; activity, negative = inhibition: at the top concentration.
From the text: NIH Chemical Genomics Center [NCGC] NIH Molecular Libraries Probe Production centers Network [MLPCN] MLPCN Grant: X01-DA026210-01 Assay Submitter (PI): Heilig, Markus Alexander NCGC Assay Overview: Neuropeptide S receptor (NPSR), previously known as GPR154, is a recently de-orphanized G protein coupled receptor. Its endogenous ligand is the 20 amino acids peptide Neuropeptide S (NPS). […] NPS and its receptor are found in various tissues. Specifically they are highly expressed in brain areas that have been implicated in modulation of arousal, stress and anxiety. Central administration of NPS in mice produces an unusual profile of activity by inducing wakefulness and arousal, while at the same time suppressing anxiety. Therefore, NPSR may represent a novel drug target for the treatment of sleep and anxiety disorders. To identify NPSR antagonists, we developed a cell-based assay with transfected NPS receptor. NPS can stimulate the production of cAMP as well as release intracellular calcium in Chinese hamster ovary cells stably expressing NPS receptor. This change in intracellular calcium can be detected using a calcium indicator dye on a calcium imaging plate reader system (FDSS). To validate the specific action of compounds on the NPS receptor, a counterscreen was developed that tests compounds' antagonism of M1 muscarinic receptor stimulation by carbachol. The protein, gene and taxonomy linked to this assay refer to Rattus norvegicus, but Chinese Hamster ovary cells were actually used.
NCGC Assay Protocol Summary: A Chinese hamster ovary (CHO) cell line stably expressing muscarinic acetylcholine M1 receptor (CHO-M1) was obtained from ATCC and maintained in F-12 Kaighn's media (Invitrogen, Carlsbad, CA, 21127) supplemented with 10 % FBS, 100 units/ml penicillin, 100 ug/ml streptomycin and 250 ug/ml geneticin at 37C, 5% CO2 in a humidified atmosphere. Before the assay, aliquots of cells were frozen and stored at -135C. The assay was performed on a FDSS-7000 kinetic plate reader in 1536-well format. The maximums of kinetic fluorescence responses were converted into text files using the instrument's software data export utility. […] AC50 values were determined from concentration-response data modeled with the standard Hill equation. CHO-M1 1536-well FDSS assay protocol: (1) Frozen CHO-M1 cells were thaw, washed once with fresh media and resuspended in F-12 Kaighn's media supplemented with 10 % FBS, 100 units/ml penicillin and 100 ug/ml streptomycin. Cells were plated at 3 ul/well (1200 cells) to black, clear-bottom, tissue-culture treated 1536-well plates, and then cultured at 37C, 5 % CO2 for 16 to 30 hours. (2) Add 3 ul of calcium dye (from High Performance PBX Calcium Assay Kit, BD Biosciences). The calcium dye was prepared according to the manufactory's instruction. (3) Incubation at 37C, 5 % CO2 for 60 min. (4) Add 23 nl/well of compound in DMSO solution. The final titration for each compound was between 0.6 nM and 46 uM. (5) Load plates to FDSS-7000. The following steps were performed on FDSS-7000. (6) Record fluorescent background (Ex 480 nm, Em 520-560 nm) for 10 s. (7) Add 2 ul of stimulation reagent (1X HBSS buffer, 0.1% BSA, 60 nM carbachol). Record antagonist response (Ex 480 nm, Em 520-560 nm) for 180 s. Keywords: MLSMR, MLPCN, NIH Roadmap, qHTS, NCGC, NPS, Neuropeptide S Antagonists

First: CCc1ccc2oc(-c3cc(N)cc(C)c3O)nc2c1
Second: Cc1ccc2oc(-c3cccc(NC(=S)NC(=O)/C=C/c4ccco4)c3)nc2c1
The “activity, negative = inhibition” value of the first is higher: 17.3% for the first, -15.2% for the second.

First: COc1cccc(C(=O)/C=C/Nc2ccc(S(=O)(=O)Nc3cccc(C(C)=O)c3)cc2)c1
Second: O=C(/C=C/c1ccco1)NC(=S)Nc1cccc(-c2nc3ccccc3o2)c1
The “activity, negative = inhibition” value of the first is lower: -19.1% for the first, -7.11% for the second.

Going from `O=C1CC(NCc2ccncc2)C(=O)N1c1ccccc1` (stereo not given) to `CCOc1ccc(N2C(=O)CC(NCCc3ccncc3)C2=O)cc1` (stereo not given), the “activity, negative = inhibition” value rises from 7.55% to 9.94%.

Compared with `O=C(CSc1n[nH]c(-c2cccnc2)n1)Nc1ccnc2ccccc12`, `O=C(CSC1=NCCS1)Nc1ccnc2ccccc12` is higher in “activity, negative = inhibition” value: 3% for the first, 7.63% for the second.

First: Nn1c(COc2ccccc2)nnc1SCc1cc(=O)[nH]c2ccccc12
Second: Cn1c(COc2ccccc2)nnc1SCc1cc(=O)[nH]c2ccccc12
The “activity, negative = inhibition” value of the first is higher: 3.18% for the first, -0.776% for the second.

Going from `O=[N+]([O-])c1cc2c(cc1/C=N/n1c(-c3ccccc3)n[nH]c1=S)OCO2` to `C=CCNC(=O)/C(C#N)=C/c1cn(-c2ccccc2)nc1-c1ccc(OC)c([N+](=O)[O-])c1`, the “activity, negative = inhibition” value falls from -9.38% to -10.9%.

Compared with `Cc1cccc(-c2nnc(SCc3cc(=O)[nH]c4ccccc34)n2C)c1`, `COCCCn1c(SCc2cc(=O)[nH]c3ccccc23)nnc1-c1ccco1` is lower in “activity, negative = inhibition” value: 3.42% for the first, -8.77% for the second.

Going from `O=C(O)CCCCCNc1nc(=S)[nH]c2ccccc12` to `O=c1cc(CNCCCO)c2ccccc2[nH]1`, the “activity, negative = inhibition” value rises from -7.08% to 6.24%.

First: CC1CCCc2sc3nc(N4CCN(CCO)CC4)n4ncnc4c3c21 (stereo not given)
Second: CCn1cc(C(=O)NCC2CCCO2)c(=O)c2cc(S(=O)(=O)N3CCCCCC3)ccc21 (stereo not given)
The “activity, negative = inhibition” value of the first is lower: 17.7% for the first, 20.3% for the second.

Compared with `O=C1Nc2ccc(S(=O)(=O)N3CCCC3C(=O)O)c3cccc1c23` (stereo not given), `CC1CCCCN1S(=O)(=O)c1ccc(C(=O)Nc2sccc2C(N)=O)cc1` (stereo not given) is lower in “activity, negative = inhibition” value: 0.459% for the first, -6.92% for the second.

Going from `CN(Cc1cc(=O)[nH]c2ccccc12)C(=O)c1ccccc1` to `Cn1c(C(=O)NCCN2CCc3ccccc3C2)cc2c(=O)[nH]c3ccccc3c21`, the “activity, negative = inhibition” value rises from -5.45% to 4.13%.

First: c1ccc(-c2ccc(-c3nc(-c4cccnc4)no3)cc2)cc1
Second: C=CCn1c(SCCN2C(=O)c3ccccc3C2=O)nc2scc(-c3ccccc3)c2c1=O
The “activity, negative = inhibition” value of the first is higher: 12.7% for the first, 11.2% for the second.

First: CN(CC(=O)NCc1ccc(F)cc1)S(=O)(=O)c1cccc2nsnc12
Second: CCC(C)n1c(=O)c(C(=O)Nc2ccccc2S(N)(=O)=O)c(O)c2ccccc21 (stereo not given)
The “activity, negative = inhibition” value of the first is higher: 7.72% for the first, -8.1% for the second.

First: CC1CCN(S(=O)(=O)c2ccc(C(=O)Nc3sccc3C(N)=O)cc2)CC1
Second: C#CC(=O)N(c1cccc(OC)c1)C(C(=O)NC1CCCC1)c1cccs1 (stereo not given)
The “activity, negative = inhibition” value of the first is higher: -2.17% for the first, -9.03% for the second.

Compared with `C=CCOc1c(Cl)cc(CNc2ccc(N(C)C)cc2)cc1OC`, `COc1ccc(/C=C2\CCCC3C2=NN(C(=O)c2ccco2)C3c2ccc(OC)c(OC)c2)cc1OC` (stereo not given) is higher in “activity, negative = inhibition” value: 7.52% for the first, 12.2% for the second.

First: N#CC(C#N)=c1ccc2c(c1)NC1(CCCCC1)N=2
Second: OC(C#Cc1ccccn1)c1cccs1 (stereo not given)
The “activity, negative = inhibition” value of the first is lower: -17.5% for the first, -17% for the second.

Compared with `COc1ccccc1-c1nnc(SC2CCc3ccccc3NC2=O)s1` (stereo not given), `Cc1cccnc1NC(=O)c1c(O)c2cccc3c2n(c1=O)CCC3` is lower in “activity, negative = inhibition” value: -0.169% for the first, -12.7% for the second.

Compared with `CCC(Sc1ccc2nnc(-c3cccnc3)n2n1)C(=O)O` (stereo not given), `Brc1ccc(CSc2ncn[nH]2)cc1` is lower in “activity, negative = inhibition” value: -10.5% for the first, -10.8% for the second.

With `C(=C\c1ccccc1)/C=N/N1CCN(c2ccccn2)CC1` the “activity, negative = inhibition” value was 8.26%.

`O=C(/C(=C/c1ccc(Cl)cc1)c1nc2ccccc2[nH]1)c1cccs1` was tested, and the Potency was 7.94 µM (active).
In the case of `Cc1ccc(-c2ccc(/C=C3\C(=O)ON=C3c3ccccc3)o2)c([N+](=O)[O-])c1`, the Potency is reported as 3.98 µM (active).
In the case of `O=C(COC(=O)c1ccccc1C(=O)c1ccc(Cl)c([N+](=O)[O-])c1)NC1CCCCCC1`, the Potency is reported as 4.47 µM (active).
